HT1080 IDH1KD tx: toxicity to HT-1080 IDH1 knockdown cells (counter line); HT-1080 IDH1 knockdown viability, ATP luminescence, 48 h; 360,000 compounds, 2% hits; Potency, µM (highest dose often 46.1 µM), without a hit: at the highest dose activity, negative = toxicity, actives largely listed as cytotoxic;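 further: 0% = DMSO wells and -100% = cell-free medium wells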
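Assay cells: HT-1080 with IDH1 knockdown, 750 per well, RPMI/5% FBS. Exposure: 48 h at 37 °C following 2 h pre-incubation. Read: CellTiter-Glo luminescence; fitted concentration-response, curve class assigned.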
TDP1 cell noCPT: qHTS for Inhibitors of human tyrosyl-DNA phosphodiesterase 1 (TDP1): qHTS in cells in absence of CPT; DT40 Tdp1-/- hTDP1 cells, no CPT, ATP luminescence, 48 h; Potency, µM (titrated, usually from 46.2 µM), for inactives: at the top dose activity change, negative = growth inhibition, actives largely listed as inhibitors; 420,000 compounds, 15% hits; further: on the % scale 0 is the no-effect control and ±100 the full control effect; nearly all actives have a fitted effect of over 55% in size
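Camptothecin absent (DMSO only). Human TDP1-complemented DT40 knockout cells, 400 cells/well, 37 °C for minimum 48 hr; ATP measured via CellTiter-Glo, 30 min dark incubation, luminescence.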
TGFb SMAD3 inh: inhibitors of TGF-b signaling; HepG2 CAGA-GFP TGF-b/SMAD3 reporter, GFP fluorescence, 18 h; TGF-beta stimulated, 500 pg/mL final; Potency, µM (top dose mostly 46.1 µM), inactives show at the highest dose activity, negative = inhibition, actives largely listed as inhibitors; 410,000 compounds, 1.2% hits; AID 588855; further: on the % scale 0 is the no-effect control and ±100 the full control effect; nearly all actives have a fitted effect of over 65% in size
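HEPG2 CAGA-GFP, 1000 cells/well; 2 h settle, 37 C; cpd via pin tool; TGF-b 500 pg/mL final; 18 h, 37 C; GFP imaging ex488/em500-530; %Activity normalised to -TGF-b and +DMSO controls; CRC fit, curve class.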
HT1080-NT tox: kills 2HG-producing HT-1080-NT fibrosarcoma cells; HT-1080-NT fibrosarcoma viability, CellTiter-Glo ATP luminescence, 48 h; Potency, µM (titrated, usually from 46.1 µM), inactives show at the top dose activity, negative = less viability, hits mostly cytotoxic; 360,000 compounds, 1.6% hits;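 further: NT is the 2HG producing partner of a matched IDH1 knockdown line; 0% = DMSO-treated cells and -100% = media-only wells without cells; nearly all actives have a fitted effect of over 55% in size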
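Viability by CellTiter-Glo luminescence after 48 h compound exposure at 37C of HT-1080-NT cells (750/well, RPMI, 5% FBS). % activity scaled between DMSO wells and medium-only wells, then curve-fitted and categorized by curve class.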
DT40 TDP1 CPT: growth inhibition of DT40 Tdp1-/-;hTDP1 cells with camptothecin (screen for TDP1 inhibitors); chicken DT40 Tdp1-/-;hTDP1 cells + 20 nM CPT, ATP luminescence, 48 h; 420,000 compounds, 12% hits; Potency, µM (doses to about 46.2 µM), for inactives: at the top dose activity change, negative = growth inhibition, usual class: inhibitors; AID 686979; further: on the % scale 0 is the no-effect control and ±100 the full control effect; nearly all actives have a fitted effect of over 55% in size
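Cell growth measured by CellTiter-Glo luminescence after a minimum 48 h, 37 C compound exposure with 20 nM CPT in Tdp1-knockout DT40 cells stably expressing hTDP1, seeded 400/well; qHTS titration format.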
HepG2 viability: counter-screen for TGF-b inhibitors: cytotoxicity in HepG2 cells | HepG2 CAGA-GFP viability, ATP luminescence, 18 h | Potency, µM (titrated, usually from 46.1 µM), for inactives: at the highest dose activity change, negative = cytotoxicity, hits mostly cytotoxic | 410,000 compounds, 0.76% hits
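HepG2 CAGA-GFP cells (1000/well, DMEM with 1% FBS) received compound, then TGF-beta at 500 pg/mL final, and were incubated 18 hours at 37 degrees C. Viability was read by CellTiter-Glo luminescence. Media-only wells were set as complete cell-killing and DMSO as no toxicity.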
Active calls of the source: *; ! = repeats disagree. In the library only some 17% were active in any assay of this set; here they are far more common. The call rests on the fitted dose curve; in most records, active means well fitted curve in the direction sought with a large enough effect; inconclusive means small, poorly fitted or top-dose-only effect, or another doubt; inactive means no such curve, though single readings can be large; an effect the other way counts as inactive or inconclusive. Potency means the concentration at half of the fitted maximal effect.

For COCCNC(=O)CN1C(=O)C(C)N=C(c2ccccc2)c2cc(Cl)ccc21 (configuration not stated) the results were HT1080 IDH1KD tx -4%, TDP1 cell noCPT -12%, TGFb SMAD3 inh 2%, HT1080-NT tox -1%, DT40 TDP1 CPT 1% and HepG2 viability -28%.
CCCNC(=O)c1c(N)n(Cc2ccco2)c2nc3ccccc3nc12 was read as HT1080 IDH1KD tx inconclusive, TDP1 cell noCPT inconclusive, TGFb SMAD3 inh -12%, HT1080-NT tox 11µM*, DT40 TDP1 CPT 23µM* and HepG2 viability -28%.
Screening COc1ccccc1CN1CCCC(C(=O)c2ccccc2SC)C1 (configuration not stated) returned HT1080 IDH1KD tx inconclusive, TDP1 cell noCPT 21µM*, TGFb SMAD3 inh inconclusive, HT1080-NT tox inconclusive, DT40 TDP1 CPT 13µM* and HepG2 viability -3%.
Screening Nc1c(C(=O)OCC2CCCO2)c2nc3ccccc3nc2n1Cc1cccs1 (configuration not stated) returned HT1080 IDH1KD tx inconclusive, TDP1 cell noCPT 18µM*, TGFb SMAD3 inh inconclusive, HT1080-NT tox inconclusive, DT40 TDP1 CPT inconclusive and HepG2 viability -28%.
Cc1cccc(C2CC(=O)Oc3c2c(=O)oc2ccccc32)c1 (configuration not stated) was read as TDP1 cell noCPT -3%, TGFb SMAD3 inh 3%, DT40 TDP1 CPT -13% and HepG2 viability -8%.
For CC(C)CNC(=O)c1c(N)n(Cc2ccc3c(c2)OCO3)c2nc3ccccc3nc12 the results were HT1080 IDH1KD tx 16µM*, TDP1 cell noCPT inconclusive, TGFb SMAD3 inh 16µM*, HT1080-NT tox 21µM*, DT40 TDP1 CPT inconclusive and HepG2 viability -94%.
Cc1ccc(Cl)cc1NC(=O)N(Cc1ccc2c(c1)OCO2)C1CCN(Cc2ccccc2)CC1 was read as TDP1 cell noCPT 13µM*, TGFb SMAD3 inh inconclusive, DT40 TDP1 CPT inconclusive and HepG2 viability -23%.
O=C(N/N=C/c1c(O)n(CCC2=CCCCC2)c(=O)[nH]c1=O)c1ccccc1 was read as HT1080 IDH1KD tx inconclusive, TDP1 cell noCPT 21µM*, TGFb SMAD3 inh -2%, HT1080-NT tox -25%, DT40 TDP1 CPT inconclusive and HepG2 viability -8%.
For COc1ccc(/C=C/C(=O)c2c(O)n(CCC3=CCCCC3)c(=O)[nH]c2=O)cc1 the results were HT1080 IDH1KD tx -9%, TDP1 cell noCPT inconclusive, TGFb SMAD3 inh -2%, HT1080-NT tox -7%, DT40 TDP1 CPT 6.5µM* and HepG2 viability -12%.
Cc1ccc(NC(=O)N(Cc2ccc3c(c2)OCO3)C2CCN(Cc3ccccc3)CC2)cc1Cl was read as TDP1 cell noCPT 15µM*, TGFb SMAD3 inh -31%, DT40 TDP1 CPT 4.6µM* and HepG2 viability -39%.
Screening Cc1cc(N2CCOCC2)ccc1/C=C1\C(=O)NC(=O)N(c2ccccc2)C1=O returned HT1080 IDH1KD tx 13%, TDP1 cell noCPT inconclusive, TGFb SMAD3 inh 0%, HT1080-NT tox 2%, DT40 TDP1 CPT -31% and HepG2 viability 1%.
`O=[N+]([O-])/N=C1\NCCN1Cc1ccc(Cl)nc1` gave TDP1 cell noCPT 6.7µM* and DT40 TDP1 CPT 8.4µM*!.
For CC(=O)OCC(=O)[C@H]1CC[C@H]2[C@@H]3CC[C@H]4C[C@H](O)CC[C@]4(C)[C@H]3C(=O)C[C@]12C the results were HT1080 IDH1KD tx -6%, TDP1 cell noCPT -25%, TGFb SMAD3 inh -2%, HT1080-NT tox -28%, DT40 TDP1 CPT -5% and HepG2 viability -31%.
For CCOc1ccc(/C=C/c2nc(C#N)c(NCc3ccccc3)o2)cc1 the results were TDP1 cell noCPT 1.2µM*, DT40 TDP1 CPT inconclusive and HepG2 viability -6%.
CCn1ccnc1CN1CCCC(C(=O)c2cccc(C(F)(F)F)c2)C1 (configuration not stated) was read as HT1080 IDH1KD tx 0%, TDP1 cell noCPT 26µM*, TGFb SMAD3 inh -3%, HT1080-NT tox -4%, DT40 TDP1 CPT inconclusive and HepG2 viability -7%.
`c1ccc(C(OCCN2CCN(c3ncccn3)CC2)c2ccccc2)cc1` gave HT1080 IDH1KD tx -3%, TDP1 cell noCPT inconclusive, TGFb SMAD3 inh -20%, HT1080-NT tox 3%, DT40 TDP1 CPT inconclusive and HepG2 viability -20%.
`CC(C)C[C@H](NC(=O)[C@@H]1CCCN1C(=O)[C@@H](N)Cc1ccc(O)cc1)C(=O)NCC(N)=O` gave HT1080 IDH1KD tx 12%, TDP1 cell noCPT -6%, TGFb SMAD3 inh -1%, HT1080-NT tox inconclusive, DT40 TDP1 CPT -4% and HepG2 viability -3%.
Cc1cc2oc(=O)cc(-c3ccccc3)c2c(C)c1-c1ccc(CO)cc1 was read as HT1080 IDH1KD tx 0%, TDP1 cell noCPT 18µM*, TGFb SMAD3 inh inconclusive, HT1080-NT tox 0%, DT40 TDP1 CPT 18µM* and HepG2 viability -27%.
O=C(Nc1ccc(Br)cc1)c1nn(C23CC4CC(CC(C4)C2)C3)cc1Br was read as HT1080 IDH1KD tx 8%, TDP1 cell noCPT 15µM*, TGFb SMAD3 inh inconclusive, HT1080-NT tox 4%, DT40 TDP1 CPT inconclusive and HepG2 viability -4%.
For c1ccc(CN2CCC3(CCNCC3)CC2)cc1 the results were TDP1 cell noCPT 3.3µM* and DT40 TDP1 CPT 4.6µM*.
`COc1cc(Cl)c(C)cc1NC(=O)CCCn1c(=O)oc2ccccc21` gave HT1080 IDH1KD tx -2%, TDP1 cell noCPT inconclusive, TGFb SMAD3 inh -10%, HT1080-NT tox 1%, DT40 TDP1 CPT -23% and HepG2 viability -9%.
`O=C(O)[C@@H](O)[C@H](O)[C@H](O)[C@@H](O)C(=O)O` (tested in a mixture with another compound) gave TDP1 cell noCPT 8% and DT40 TDP1 CPT inconclusive.
CC1CCC2C(C)C(=O)OC3OC4(C)CCC1C32OO4 (configuration not stated) was read as HT1080 IDH1KD tx -24%, TDP1 cell noCPT 0.84µM*!, TGFb SMAD3 inh 7%, HT1080-NT tox -15%, DT40 TDP1 CPT inconclusive and HepG2 viability -7%.
Screening O=C1NC(=S)NC(=O)C1=Cc1ccc(OCC(=O)N2CCCC2)cc1 returned HT1080 IDH1KD tx -3%, TDP1 cell noCPT 19%, TGFb SMAD3 inh -16%, HT1080-NT tox 12%, DT40 TDP1 CPT -14% and HepG2 viability 1%.
